Assay outcomes: PubChem, National Center for Advancing Translational Sciences (NCATS)
In the library only some 11% were active in any assay of this set; here they are far more common.
AMA1 RON2 block: qHTS for Inhibitors of AMA1-RON; Towards Development of Antimalarial Drug Lead: Primary Screen; Plasmodium falciparum AMA1 (3D7) - RON2 peptide interaction; AlphaScreen AMA1-biotinylated RON2 peptide binding; Potency, µM (doses to about 58.2 µM), for the others: at the highest dose activity change, negative = inhibition, actives largely listed as inhibitors; 0.2% of 360,000 active; AID 720542, 2013;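 note: 0% = vehicle wells and -100% = peptide control; nearly all actives have a fitted effect of over 45% in size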
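AMA1 (3D7) with his tag at 25 nM final met compounds first, then biotinylated RON2 peptide at 25 nM; detection used donor plus acceptor beads, 10 µg/mL apiece, read by AlphaScreen after 30 min at room temperature.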
HCV inh: qHTS Assay for Inhibitors of Hepatitis C Virus (HCV). Huh7.5.1 HCVcc-Cre infection, luciferase reporter, 44 h. Potency, µM (doses to about 41.8 µM), for inactives: top-dose activity change, negative = inhibition, hits mostly inhibitors. 3.4% of 340,000 active. AID 651820, 2012
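1,000 cells/well; 4 h culture; + compound; + HCVcc-Cre (~0.5 moi); 44 h; luciferase substrate, RT 15 min; read 15 sec.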
Pf growth 96h: Primary qHTS for delayed death inhibitors of the malarial parasite plastid, 96 hour incubation. P. falciparum luciferase reporter growth, 96 h. Potency, µM (highest dose often 28.7 µM), for the others: at the top dose activity change, negative = inhibition, usual class: inhibitors. 6.9% of 320,000 active. AID 504834, 2011
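96 h incubation, 37 C, 5% CO2, of luciferase-reporter P. falciparum-infected RBCs (2% hematocrit, 0.05% parasitemia final) with test compounds; endpoint luminescence.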
Pf growth 48h: Primary qHTS for delayed death inhibitors of the malarial parasite plastid, 48 hour incubation; P. falciparum luciferase growth in erythrocytes, 48 h; 5.9% of 310,000 active; Potency, µM (series often up to 28.7 µM), without a hit: at the highest dose activity change, negative = inhibition, most hits filed as inhibitors
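First compound was added to culture medium, then infected red cells at 0.1% parasitemia and 2% hematocrit (final). After incubation at 37 C under 5% CO2, luciferase detection reagent was dispensed and light output recorded.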
An asterisk follows results filed as active; ? = inconclusive; . = no result shown; [ ] = another dose, or the depositor's remark. Calls come from the whole dose curve; as a rule, active = well fitted curve in the direction sought with a large enough effect; inconclusive = small, poorly fitted or top-dose-only effect, or another doubt; inactive = no such curve, though single readings can be large; an effect the other way counts as inactive or inconclusive. Unless noted, % is set by controls: 0 for no effect and ±100 for the full control effect; potency is the fitted concentration of half-maximal effect.

SMILES	AMA1 RON2 block	HCV inh	Pf growth 96h	Pf growth 48h
Cc1ccccc1-c1cc2nc(NCc3ccccc3F)n(C)c(=O)c2s1	0%	.	.	.
O=C1C(Cl)=C(NC2CCCCC2)C(=O)N1c1ccc(Cl)cc1	36%	8%	9.3µM*	?
CNC(=O)CSCc1cnn(-c2ccccc2)c1-n1cccc1	-12%	10%	?	.
COc1ccc(N=C2NC(=O)C(CC(=O)NCCc3ccc(OC)c(OC)c3)S2)cc1 (stereo unspecified)	-2%	-17%	-37%[5.75 µM]	?
Cc1nn(Cc2ccc(Cl)c(Cl)c2)c(C)c1NC(=O)c1sc2ccccc2c1Cl	8%	22µM*	4%[5.75 µM]	18%
COC(=O)c1cc(C(=O)c2cccc(Cl)c2Cl)cn1C	-1%	-14%	-10%	37%
O=C(NCc1ccccc1)c1ncn(Cc2ccccc2)c1C(=O)NCc1ccccc1	-4%	-29%	?	?
O=C(c1ccc(-c2nc3ccccc3s2)o1)N1CCN(c2ccccc2O)CC1	-30%	?	5.2µM*	?
O=C(NCc1cccs1)C(=O)NCC(c1ccco1)N1CCN(c2ccc(F)cc2)CC1 (stereo unspecified)	?	22µM*	?	?
CC(=O)c1ccc(NC(=O)CN(C)CC(=O)Nc2cccc(F)c2)cc1	22%	-11%	-29%	-5%
CC1(C(=O)NCc2ccccc2)CN(S(C)(=O)=O)CC(=O)N1CCCn1ccnc1 (stereo unspecified)	-13%	.	.	.
CC(=O)N1c2ccc(S(=O)(=O)N3CCC(C(=O)NCc4ccc(Cl)cc4)CC3)cc2CC1C (stereo unspecified)	3%	?	-24%	9.3µM*
COc1ccc(C(=O)[C@H]2[C@H]3C(=O)N(c4ccccc4)C(=O)[C@H]3C3C=CC=NN32)cc1 (stereo partly specified)	-10%	2%	50%	17µM*
CCCCOc1ccccc1C(=O)N(Cc1ccco1)C1CCS(=O)(=O)C1 (stereo unspecified)	-1%	17%	2%	13%
O=c1c2c([nH]c3ccccc13)CCCC2	6%	-2%	1.9µM*	1.9µM*
Cc1ccc(S(=O)(=O)N2CCCC2C(=O)NCc2ccccc2F)cc1 (stereo unspecified)	7%	12%	-24%	?
c1ccc(CCn2nnnc2C(c2cccnc2)N2CCOCC2)cc1 (stereo unspecified)	-4%	16%	2.6µM*	-14%
C/C(=N/NC(=O)c1nnn(-c2nonc2N)c1-c1ccccc1)c1ccc2c(c1)OCO2	-10%	?	20%	8%
CC(=O)n1cc([C@@H]2C=C(C(=O)N3CCN(Cc4ccc5c(c4)OCO5)CC3)O[C@H](OCCCCO)C2)c2ccccc21	-9%	?	12µM*	?
COC(=O)c1ccc(NC(=O)c2cccc(Cl)c2)o1	-8%	-10%	56%	52%
CC(C)n1nc(C(=O)OCC(=O)c2c[nH]c3ccccc23)c2ccccc2c1=O	-7%	?	6.6µM*	.
CN(C)/C=C(/C(=O)c1ccc(Cl)c(Cl)c1)S(C)(=O)=O	4%	19%	31%	6%
CCCCCCCCN1C(=O)[C@H](CC(=O)NCCCOCCCC)C[C@@]2(C(=O)OCC)CCCC=C12	-6%	.	.	.
CCO[C@H]1OC(C(=O)NCc2ccccc2)=C[C@@H](c2cn(C(C)=O)c3ccccc23)[C@@H]1CCCO	-7%	-14%	?	?
CC(C)CCN1CCN(Cc2nc(-c3ccc(F)cc3)cs2)CC1CCO (stereo unspecified)	-9%	1%	12µM*	?
SMILES	AMA1 RON2 block	HCV inh	Pf growth 96h	Pf growth 48h
COc1cc2c(cc1OC)n(CC(=O)NC1CCCCCC1)n1c(C)cc(=O)nc21	-5%	-1%	5.9µM*	19%
O=C(NCc1cccnc1)C1CCC(c2ccc(Cl)cc2)CC1 (stereo unspecified)	4%	7.9µM*	?	?
O=C(NN=C(c1ccccc1)c1ccccn1)c1ccccc1	46%	2.5µM*	.	.
Cc1cc(S(=O)(=O)NCc2ccc(N3CCN(C)CC3)cc2)c(C)s1	2%	9%	41%	?
O=[N+]([O-])c1cccnc1N1CCC(c2cc(-c3ccc(Cl)cc3)n[nH]2)CC1	-25%	10µM*	?	.
NC(=O)CNC1CC(=O)N(CCc2ccccc2)C1=O (stereo unspecified)	5%	-18%	6%	.
O=c1oc2cc(O)c(Cl)cc2c2ccccc12	2%	-2%	25%	11%
Cc1ccc(NC(=O)COc2coc(CN3CCN(c4ccccc4)CC3)cc2=O)cc1	-4%	?	4.7µM*	?
O=C(NCCCN1CCOCC1)c1ccc2c(c1)N(Cc1c(F)cccc1Cl)C(=O)CS2	3%	-4%	?	-21%
Cc1ccc(C(=O)COC(=O)c2cccc(NC(=O)c3ccc([N+](=O)[O-])cc3[N+](=O)[O-])c2)cc1	19%	11µM*	195%	-64%
Cc1cccc(N=Nc2ccc(N(C)C)cc2)c1	16µM*	-3%	148%	208%
CCn1c(COc2ccccc2C)nnc1SCC(=O)OC	3%	9%	?	0%
COc1ccccc1C1C2=C(N=C3SCC(=O)N31)c1ccccc1CC2 (stereo unspecified)	5%	-2%	?	?
CCCCN(C)CC(O)Cn1cc(/C=C/C(=O)c2ccc(C)cc2)c2ccccc21 (stereo unspecified)	-16%	13µM*	-8%	9.3µM*
COc1cc(C(=O)N2CCC(NC(=O)C(Cc3ccc(C(C)C)cc3)NC(C)=O)CC2)cc(OC)c1OC (stereo unspecified)	0%	23%	10%	?
COc1ccc(CCNC(=O)CC2Nc3ccccc3NC2=O)cc1 (stereo unspecified)	-5%	-7%	?	.
Cc1ccccc1-[n+]1c(-c2ccccc2)cc(-c2ccccc2)cc1-c1ccccc1	-3%	?	0.19µM*	0.33µM*
COCCNC(=O)CC(c1ccccc1)c1ccccc1	3%	16%	9.3µM*	.
CCCCN(C=O)c1c(CC)nc2ccc(C(=O)NCc3ccc4c(c3)OCO4)cn12	-3%	.	.	.
OC(CNc1ncnc2sccc12)c1ccccc1 (stereo unspecified)	6%	3.2µM*	210%	146%
COc1ccccc1C1(O)C(=O)Nc2ccc(C)cc21 (stereo unspecified)	2%	25%	?	-6%
C[C@H]1CCC/C=C/C2C[C@H](O)CC2[C@H](O)/C=C/C(=O)O1 (stereo partly specified)	11%	?	2.1µM*	2.9µM*
CCOc1cc(S(=O)(=O)NCc2ccncc2)c(C)cc1C	12%	-9%	-3%	-30%[5.75 µM]
